The target of test [1] is Bile acid receptor (Homo sapiens) (UniProt Q96RI1). Description: qHTS assay for small molecule antagonists of farnesoid X receptor signaling (AID 588526). Further: potency means the concentration at half of the fitted maximal effect. The settings on record: HEK293T FXR-UAS-bla, beta-lactamase ratio, antagonist mode; series mostly up to 76.7 µM. Put shortly: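 Concentration-response titrations were fitted to the Hill equation for half-maximal inhibition and maximal response, with data normalised to 50 uM chenodeoxycholic acid and DMSO control wells. Cells: FXR-UAS-bla HEK293T, dialyzed FBS.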
Sequence of Bile acid receptor (Homo sapiens) (Q96RI1 whole entry, looked up): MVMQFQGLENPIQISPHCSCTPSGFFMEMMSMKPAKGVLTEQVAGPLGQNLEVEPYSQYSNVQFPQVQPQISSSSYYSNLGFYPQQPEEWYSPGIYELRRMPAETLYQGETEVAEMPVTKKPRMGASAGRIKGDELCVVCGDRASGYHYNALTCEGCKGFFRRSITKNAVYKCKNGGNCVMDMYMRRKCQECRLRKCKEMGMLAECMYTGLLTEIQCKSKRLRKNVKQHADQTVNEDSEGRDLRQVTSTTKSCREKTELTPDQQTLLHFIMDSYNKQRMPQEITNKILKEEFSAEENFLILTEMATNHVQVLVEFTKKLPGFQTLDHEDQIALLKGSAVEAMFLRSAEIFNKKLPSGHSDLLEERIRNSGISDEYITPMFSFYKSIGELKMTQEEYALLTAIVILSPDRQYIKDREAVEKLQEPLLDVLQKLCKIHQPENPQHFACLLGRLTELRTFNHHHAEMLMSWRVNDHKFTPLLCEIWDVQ
Background: qHTS replaces the single test concentration by a dilution series.

In test [2] the target is Peroxisome proliferator-activated receptor gamma (Homo sapiens) (UniProt P37231). As to the kind of experiment: qHTS assay for small molecule antagonists of peroxisome proliferator-activated receptor gamma signaling (AID 588537; active means well fitted inhibition curve with a large enough effect in the signal ratio, with a control signal flat, not every such curve was filed as active; the % refers to the signal ratio; further: potency means the concentration at half of the fitted maximal effect). The settings on record: HEK293 PPARg-UAS-bla, beta-lactamase ratio, antagonist mode; series mostly up to 76.8 µM. The essentials: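 HEK293 cells, PPAR-gamma-UAS-bla, 3000/well. Pre-incubation 6-6.5 h, 37 C. Compound titration with rosiglitazone 50 nM final, 16 h. CCF4 dye, 2 h RT, dual-emission fluorescence.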
Sequence of Peroxisome proliferator-activated receptor gamma (Homo sapiens) (P37231 whole entry, looked up): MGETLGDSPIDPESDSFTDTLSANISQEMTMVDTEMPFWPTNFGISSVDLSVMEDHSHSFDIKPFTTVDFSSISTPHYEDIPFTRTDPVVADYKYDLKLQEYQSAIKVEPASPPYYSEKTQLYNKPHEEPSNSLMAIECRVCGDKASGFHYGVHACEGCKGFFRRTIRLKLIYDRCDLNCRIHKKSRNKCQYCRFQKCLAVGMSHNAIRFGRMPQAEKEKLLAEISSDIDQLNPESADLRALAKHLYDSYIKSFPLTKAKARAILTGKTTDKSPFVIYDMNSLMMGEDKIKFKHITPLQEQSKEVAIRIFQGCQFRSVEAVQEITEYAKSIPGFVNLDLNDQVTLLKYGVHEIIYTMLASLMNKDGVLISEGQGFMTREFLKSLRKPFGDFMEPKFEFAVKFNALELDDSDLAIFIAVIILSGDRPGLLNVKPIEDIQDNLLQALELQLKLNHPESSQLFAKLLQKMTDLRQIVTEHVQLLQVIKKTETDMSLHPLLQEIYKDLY

A short description of test [3]: qHTS assay for small molecule agonists of retinoid X receptor alpha signaling (AID 588544). The settings on record: HEK293T RXRa-UAS-bla, beta-lactamase reporter, 18 h; 530 nm emission.
In test [4] the target is Thyroid hormone receptor beta (Homo sapiens) (UniProt P10828). As to the kind of experiment: qHTS assay for small molecule antagonists of thyroid hormone receptor beta signaling (AID 588547; active means well fitted inhibition curve with a large enough effect in the signal ratio, with a control signal flat, not every such curve was filed as active; the % refers to the signal ratio;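 further: cells stimulated with 0.4 nM T3 agonist during compound exposure; on the % scale 0 is the no-effect control and ±100 the full control effect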). The settings on record: TR-UAS-bla HEK293, beta-lactamase ratio, antagonist mode, 18 h. Put shortly: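 TR-UAS-bla GripTite HEK293 cells in 2% charcoal/dextran FBS medium were preincubated 4 h at 37 C, given compound (0.59 nM to 92 uM) plus 0.4 nM T3 (final) for 18 h, then CCF4 for 2 h at RT; Hill fit gave IC50.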
Sequence of Thyroid hormone receptor beta (Homo sapiens) (P10828 whole entry, looked up): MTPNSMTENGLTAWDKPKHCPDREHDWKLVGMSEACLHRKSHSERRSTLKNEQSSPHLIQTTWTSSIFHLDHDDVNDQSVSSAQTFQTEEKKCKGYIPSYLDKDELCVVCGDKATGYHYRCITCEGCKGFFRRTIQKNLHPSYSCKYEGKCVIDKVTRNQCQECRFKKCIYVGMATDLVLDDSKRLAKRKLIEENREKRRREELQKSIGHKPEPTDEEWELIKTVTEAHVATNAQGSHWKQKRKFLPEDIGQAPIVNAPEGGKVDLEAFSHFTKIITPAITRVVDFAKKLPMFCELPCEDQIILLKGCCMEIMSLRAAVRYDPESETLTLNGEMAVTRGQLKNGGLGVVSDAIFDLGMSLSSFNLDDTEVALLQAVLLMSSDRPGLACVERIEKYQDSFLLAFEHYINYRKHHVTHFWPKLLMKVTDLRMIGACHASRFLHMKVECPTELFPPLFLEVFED

A short description of test [5]: qHTS assay for small molecule agonists of the antioxidant response element (ARE) signaling pathway (AID 651741; active means well fitted activation curve with a large enough effect in the signal ratio; the % refers to the signal ratio; further: potency means the concentration at half of the fitted maximal effect; on activation: % of control where 0% means no effect). The settings on record: HepG2 ARE-bla reporter, beta-lactamase FRET ratio, 16 h; series mostly up to 96 µM. Put shortly: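 Beta-lactamase reporter expression driven by the antioxidant response element in HepG2 cells was detected by fluorescence with LiveBLAzer B/G FRET substrate (2 h, room temperature) following 16 h compound treatment at 37 C.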

The target of test [6] is Androgen receptor (Homo sapiens) (UniProt P10275). Description: qHTS assay for small molecule agonists of androgen receptor signaling (AID 588515; active means well fitted curve in the direction sought with a large enough effect in the signal ratio, with a control signal flat; the % refers to the signal ratio; further: on the % scale 0 is the no-effect control and ±100 the full control effect). The settings on record: AR-UAS-bla HEK293, beta-lactamase ratio, agonist 16 h; activation: stronger effect = higher value. Put shortly:
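Stimulation of an AR-responsive β-lactamase reporter in GripTite HEK293 cells was measured after 16 h compound exposure at 37 °C, via CCF4 fluorescence after 2 h RT. EC50 from Hill fits, normalized to R1881 at 30 nM.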

Test [7] deals with Peroxisome proliferator-activated receptor gamma (Homo sapiens) (UniProt P37231). Description: qHTS assay for small molecule agonists of peroxisome proliferator-activated receptor gamma signaling (AID 588536; active means well fitted curve in the direction sought with a large enough effect in the signal ratio, with a control signal flat, not every such curve was filed as active; the % refers to the signal ratio). The settings on record: HEK293 PPARg-UAS-bla, beta-lactamase ratio, 16 h, percent of rosiglitazone response, DMSO as zero; series mostly up to 76.7 µM. Put shortly: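 Beta-lactamase reporter read-out: CCF4 fluorescence (ex 405, em 460/530 nm) after 2 h at RT. HEK293 GeneBLAzer cells were treated for 16 h at 37 C. Hill fits gave EC50 and efficacy versus 2 uM rosiglitazone (100%) and DMSO (0%).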

For test [8], the target named is Androgen receptor (Homo sapiens) (UniProt P10275). As to the kind of experiment: qHTS assay for small molecule antagonists of androgen receptor signaling (AID 588516; active means well fitted curve in the direction sought with a large enough effect in the signal ratio, with a control signal flat, not every such curve was filed as active; the % refers to the signal ratio; further: on the % scale 0 is the no-effect control and ±100 the full control effect). The settings on record: AR-UAS-bla HEK293, beta-lactamase ratio, antagonist mode, 16 h; series mostly up to 76.8 µM. Put shortly:
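Antagonist mode: inhibition of R1881-stimulated (10 nM final) bla reporter in GeneBLAzer AR HEK 293 cells, 16 h at 37C, compounds titrated. IC50 and efficacy from Hill-equation fits of 405/460–530 nm FRET ratios.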

These results are taken from PubChem BioAssay (NCATS).

Values joined by “and” are separate entries in the source; they are usually repeats but may differ in a detail not shown here. Equal entries are not always repeated. Inconclusive results are not listed. Active and inactive are the calls of the source. Unless noted, the call rests on the fitted dose curve.

Sequence of Androgen receptor (Homo sapiens) (P10275 whole entry, looked up): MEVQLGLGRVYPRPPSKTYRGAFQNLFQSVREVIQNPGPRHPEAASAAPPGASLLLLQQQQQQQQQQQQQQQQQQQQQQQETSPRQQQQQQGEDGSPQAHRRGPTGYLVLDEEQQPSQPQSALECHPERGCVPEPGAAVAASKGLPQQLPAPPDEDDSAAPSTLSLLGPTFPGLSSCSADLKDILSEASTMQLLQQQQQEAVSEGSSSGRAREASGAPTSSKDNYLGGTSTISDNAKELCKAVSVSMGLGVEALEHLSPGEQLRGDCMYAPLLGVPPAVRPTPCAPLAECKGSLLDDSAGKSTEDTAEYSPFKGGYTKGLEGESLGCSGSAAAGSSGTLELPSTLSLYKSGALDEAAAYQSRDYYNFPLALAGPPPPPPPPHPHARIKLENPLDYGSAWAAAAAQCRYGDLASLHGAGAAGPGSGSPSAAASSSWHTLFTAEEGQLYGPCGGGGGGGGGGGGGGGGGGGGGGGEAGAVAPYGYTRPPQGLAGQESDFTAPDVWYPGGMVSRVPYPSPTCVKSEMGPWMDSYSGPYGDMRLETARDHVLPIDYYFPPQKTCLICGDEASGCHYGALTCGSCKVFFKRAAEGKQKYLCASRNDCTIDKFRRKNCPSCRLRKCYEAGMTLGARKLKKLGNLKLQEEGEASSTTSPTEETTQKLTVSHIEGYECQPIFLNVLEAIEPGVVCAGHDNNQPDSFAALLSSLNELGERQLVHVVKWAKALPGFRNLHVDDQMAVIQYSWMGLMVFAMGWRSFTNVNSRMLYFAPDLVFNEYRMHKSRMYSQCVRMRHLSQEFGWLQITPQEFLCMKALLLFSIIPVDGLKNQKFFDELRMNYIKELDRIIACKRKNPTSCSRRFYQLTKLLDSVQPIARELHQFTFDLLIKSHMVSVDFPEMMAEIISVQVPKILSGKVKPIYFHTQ

As to `CN(C)CCOCCN(C)C`, the Potency entry in test [1], in test [2] and in test [5] was “inactive” throughout. In test [3], the max response was found to be 1.75%. The activity change % (negative = inhibition) in test [4] is -4.05% (inactive).

Consider `CCOC(=O)[C@H](C)Oc1ccc(Oc2nc3ccc(Cl)cc3o2)cc1`, for which, in test [1], the Potency result was “inactive”. Besides, the activity change % (negative = inhibition) in test [4] was -0.0371% (inactive).

`CCCCCCCCCCCC[N+](C)(C)[O-]`: the activation in test [6] was -8.49% (inactive). In addition, in test [2], the Potency result was “inactive”. Moreover, in test [4], the activity change % (negative = inhibition) was -1.65% (inactive).

`CC(C)(C)c1ccc(C(=O)O)cc1`: the Potency entry in test [1] was “inactive”. Besides, the max response in test [3] turned out to be 0.0983%. Also, in test [4], the activity change % (negative = inhibition) was 0.292% (inactive).

As to `CC(C)C[C@H](NC(=O)OCC1c2ccccc2-c2ccccc21)C(=O)O`, the Potency entry in test [1] and in test [2] was “inactive” throughout. Besides, the activity change % (negative = inhibition) in test [4] is -4.45% (inactive).

Regarding `COC(=O)CSc1cc(N=c2sc(=O)n3n2CCCC3)c(F)cc1Cl`, the activation in test [6] was -5.93% (inactive). Further, the Potency entry in test [1] and in test [2] was “inactive” each time. In test [7], the outcome was inactive.

Take `c1ccc2c(c1)ccc1c3ccccc3ccc21`: the Potency entry in test [1] and in test [2] was “inactive” each time. For the same compound, the result in test [7] was inactive. For the same compound, in test [3], the max response is -11.3%.

For the compound `O=C1NC(=O)C(Cc2ccc(OCCN3COc4ccccc4C3=O)cc2)S1` (centres undefined), the activation in test [6] is -3.44% (inactive). Further, the Potency result in test [1] is “inactive”. For the same compound, the Potency in test [5] was 48.6 µM (active).

On to `CCCCC(CC)COC(=O)/C=C\C(=O)OCC(CC)CCCC` (centres undefined), for which the result in test [8] and in test [7] was inactive. Moreover, the max response in test [3] turned out to be 1.27%.

Consider `COC(=O)CCSCCC(=O)OC`, for which the Potency entry in test [1] was “inactive”.

For the compound `CCOc1ccc(NC(=O)OC(C)C)cc1OCC`, the Potency entry in test [1], in test [2] and in test [5] was “inactive” throughout. Further, in test [7], the outcome was inactive.

On to `CC(C)(C)[C@H](O)[C@H](Cc1ccc(Cl)cc1)n1cncn1`, for which the Potency entry in test [1] and in test [2] was “inactive” in each case. Further, the result in test [7] was inactive. Also, the max response in test [3] is -4.23%. Besides, in test [4], the activity change % (negative = inhibition) was -7.84% (inactive) and -5.42% (inactive).

As for `CCCCCCCCCCCCCCCO`, the Potency result in test [1], in test [2] and in test [5] was “inactive” in each case. The max response in test [3] is -7.63%. Moreover, the activity change % (negative = inhibition) in test [4] is 4.44% (inactive).

Take `CS(C)=O`: the Potency result in test [1] is “inactive”. The result in test [7] was inactive. In addition, the activity change % (negative = inhibition) in test [4] is -25.7% (inactive).

`CCCCCCCCCC(=O)OC`: the Potency result in test [1] and in test [2] was “inactive” in each case. Also, the outcome in test [7] was inactive. In addition, the max response in test [3] is -16.2%.

Regarding `CO[Si](CCCOCC1CO1)(OC)OC` (centres undefined), the Potency entry in test [1] and in test [2] was “inactive” each time. The result in test [7] was inactive. Also, in test [3], the max response is -16.2%. In addition, in test [4], the activity change % (negative = inhibition) was 7.57% (inactive).

As for `NC(=O)Cc1cccc2ccccc12`, the Potency entry in test [1], in test [2] and in test [5] was “inactive” throughout. In addition, the outcome in test [7] was inactive. Also, in test [3], the max response was -2.89%.

For `Oc1ccc(C(c2ccc(O)cc2)C(Cl)(Cl)Cl)cc1`, the Potency entry in test [1] was “inactive”. Besides, in test [4], the activity change % (negative = inhibition) is -14.4% (inactive). Besides, the Potency in test [5] is 54.5 µM (active).

Consider `CCCCCCCCCCCC(=O)OC`, for which the Potency in test [1] is 20 µM (active); in test [5], 24.3 µM (active).

On to `CCCCCCC(C)(C)S`, for which the Potency result in test [1], in test [2] and in test [5] was “inactive” each time. Moreover, the result in test [7] was inactive. In test [3], the max response is -19.5%.

On to `OCc1cccc(Oc2ccccc2)c1`, for which the activation in test [6] is 3.06% (inactive). The outcome in test [8] and in test [7] was inactive. For the same compound, the max response in test [3] is -8.28%. In addition, the Potency entry in test [5] is “inactive”.

Regarding `CCCC[O][Al]([O]CCCC)[O]CCCC`, the Potency result in test [1], in test [2] and in test [5] was “inactive” in each case. Further, in test [3], the max response came to 3.08%.

Regarding `CCOCCOCCOCCO`, the Potency result in test [1], in test [2] and in test [5] was “inactive” in each case. In addition, the result in test [7] was inactive. Besides, in test [3], the max response is -7.49%. Moreover, the activity change % (negative = inhibition) in test [4] was 8.91% (inactive).

With `Cc1ccc(N)c(S(=O)(=O)O)c1`, the result in test [7] was inactive. Further, the Potency result in test [2] was “inactive”. Also, the max response in test [3] is -0.582%. Moreover, the activity change % (negative = inhibition) in test [4] is -15.2% (inactive). The Potency in test [5] is 61.1 µM (active).

In the case of `CCCCCCCC[Si](OCC)(OCC)OCC`, the result in test [7] was inactive. Also, the Potency entry in test [2] and in test [5] was “inactive” in each case. Besides, the activity change % (negative = inhibition) in test [4] is 3.89% (inactive).

With `CCC(O)OCCCOC` (centres undefined), the result in test [7] was inactive. For the same compound, the Potency entry in test [2] is “inactive”. Moreover, in test [3], the max response is -7.67%. In test [4], the activity change % (negative = inhibition) is -6.47% (inactive).

Take `C1=C/CC/C=C/CC/C=C/CC/1`: in test [7], the result was inactive. For the same compound, the Potency result in test [2] and in test [5] was “inactive” throughout. The activity change % (negative = inhibition) in test [4] was 0.305% (inactive).

Consider `O=C(O)C1(C(=O)Nc2ccc(Cl)cc2Cl)CC1`, for which the outcome in test [8] was inactive. In test [2], the Potency was 44.7 µM (active).

As for `CCCCCCC(O)CCCCCCCCCCC(=O)O` (centres undefined), the Potency entry in test [1] and in test [2] was “inactive” each time. Moreover, the max response in test [3] was -2.57%.

Take `Nc1cc(Cl)c(O)c(Cl)c1`: the activation in test [6] was -4.43% (inactive). Also, in test [2], the Potency entry is “inactive”.

For `CC(=O)c1c(C)c([N+](=O)[O-])c(C(C)(C)C)c([N+](=O)[O-])c1C`, the outcome in test [7] was inactive. Besides, in test [2], the Potency entry was “inactive”. Moreover, in test [3], the max response is -17.8%. For the same compound, in test [4], the activity change % (negative = inhibition) was 11% (inactive).

Turning to `CCCCC(CC)COC(=O)c1ccc(C(=O)OCC(CC)CCCC)cc1` (centres undefined), the result in test [8] and in test [7] was inactive. The Potency entry in test [1] and in test [5] was “inactive” throughout. Further, the max response in test [3] was -8.11%.

Consider `CCCC/C=C\CCCCCCCCCC=O`, for which the Potency entry in test [1] and in test [5] was “inactive” in each case. The result in test [7] was inactive.

Turning to `COC(OC)(C(=O)c1ccccc1)c1ccccc1`, the outcome in test [7] was inactive. The max response in test [3] is -1.48%. Further, the activity change % (negative = inhibition) in test [4] is -4.01% (inactive). Further, in test [5], the Potency result is “inactive”.

As for `CCCCCCC(O)CCCCCCCCCCC(=O)OC` (centres undefined), in test [3], the max response is -11.4%. Also, the activity change % (negative = inhibition) in test [4] was -2.76% (inactive). In addition, the Potency result in test [5] was “inactive”.

In the case of `CCCCCOC(=O)COc1cc(N2C(=O)C3=C(CCCC3)C2=O)c(F)cc1Cl`, the activity change % (negative = inhibition) in test [4] was 4.65% (inactive).

For `CCOCCOCCOCC`, in test [7], the result was inactive. Also, the Potency result in test [2] is “inactive”. The max response in test [3] was -3.22%.

`CC(C)CCCCOC(=O)c1ccccc1C(=O)OCCCCC(C)C`: the max response in test [3] was determined as 6.42%.

On to `CC(C)C(=O)OC(=O)C(C)C`, for which the max response in test [3] is -11.3%. Also, in test [4], the activity change % (negative = inhibition) was 8.71% (inactive).

As for `CCCCCCCCCCCC[N+](C)(C)C`, the Potency in test [5] is 19.3 µM (active).

Regarding `O=C(c1ccccc1)c1ccc(O)c(O)c1O`, in test [3], the max response was found to be 27%.
